19 compounds from ChEMBL document CHEMBL3988442, “University of Dundee, Small-Polar-MMV Screening Library” (2021) can be followed below.

The assay addresses T1, Aspartate--tRNA(Asp/Asn) ligase (Mycobacterium tuberculosis (strain ATCC 25618 / H37Rv)) (UniProt P9WFW3).
T1 sequence (whole entry): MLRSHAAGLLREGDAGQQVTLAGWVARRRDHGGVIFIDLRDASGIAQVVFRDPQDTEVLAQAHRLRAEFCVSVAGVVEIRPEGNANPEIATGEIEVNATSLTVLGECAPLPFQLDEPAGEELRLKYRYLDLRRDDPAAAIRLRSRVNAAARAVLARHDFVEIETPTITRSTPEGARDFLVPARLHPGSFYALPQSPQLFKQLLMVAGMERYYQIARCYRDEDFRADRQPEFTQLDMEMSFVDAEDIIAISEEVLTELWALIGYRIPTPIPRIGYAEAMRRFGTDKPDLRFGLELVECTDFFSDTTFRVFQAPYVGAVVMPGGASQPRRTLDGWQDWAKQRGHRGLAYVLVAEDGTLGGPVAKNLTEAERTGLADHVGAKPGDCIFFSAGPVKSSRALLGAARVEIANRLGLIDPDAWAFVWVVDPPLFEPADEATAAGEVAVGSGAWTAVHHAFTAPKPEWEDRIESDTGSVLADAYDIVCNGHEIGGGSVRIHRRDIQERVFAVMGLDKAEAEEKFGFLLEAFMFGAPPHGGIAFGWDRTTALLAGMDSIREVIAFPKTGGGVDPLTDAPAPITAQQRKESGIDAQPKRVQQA
The experiment in a line: Assay for Asp RNA synthetase-1 from Mycobacterium tuberculosis. The note with it: 30 µM. Details: scale not given: in the data most compounds retested in dose-response had high values. Type of assay: functional.
With `O=C(NCCCn1nc2ccccn2c1=O)NC1CCC(O)CC1` (centres undefined), the Percent Effect is 4.86%.

As for `Cc1ccc(C(=O)N2CCc3c(CNS(C)(=O)=O)cncc3C2)o1`, the Percent Effect was 9.11%. In the case of `Cc1cccc(CN2CCc3c(nc(N4CCCCC4C)[nH]c3=O)C2)n1` (centres undefined), the Percent Effect is -1.15%.

Turning to `Cc1cnn(CC2CCCCN2C(=O)c2ccc3nnc(C)n3c2)c1` (centres undefined), the Percent Effect was determined as 10.3%. The result for `CC(C)(C)c1cn2nc(N3CCC[C@@H]3CO)sc2n1` reads -3.63%. Under `Cc1nc(C)n(CC2CN(Cc3cccnc3)CCO2)n1` (centres undefined) stands 5.17%; under `CC(C)NC(=O)N1CCC2(COCc3cnc(-c4cccnc4)nc32)C1` (centres undefined), -2.8%. Under `CC(=O)N1CCCC1c1cccc(Cc2ccc(F)cc2)n1` (centres undefined) stands -5.96%. As to `CS(=O)(=O)N1CC[C@H]2C[C@@H](C(=O)N3CCOCC3)O[C@@H]2C1`, the Percent Effect worked out at 2.65%.

As to `COc1ccc(F)cc1C(C(=O)O)N1CCSCC1` (centres undefined), the Percent Effect worked out at 4.05%. Under `CCn1nc2c(cc1=O)CN(CC(=O)Nc1nc(C)c(C)s1)CC2` stands 3.7%. On to `COc1cccc(C)c1C(=O)N1C[C@@H](CN(C)C)[C@@H](CO)C1`, for which the Percent Effect is 0.951%. Under `CC(=O)c1cccc(OCCCC(=O)N(C)CCc2ccncc2)c1` stands -0.591%. Under `O=C(c1cc(F)ccc1F)C1CCN(C(=O)c2cccnc2O)CC1` stands -2.36%. In the case of `CCOc1ccc2[nH]c(=O)c(CN3CCC(O)CC3)cc2c1`, the Percent Effect was -6.3%. In the case of `CCOCCN1CCN(Cc2nnc(C3CC3)o2)CC1CC` (centres undefined), the Percent Effect worked out at 1.06%. In the case of `NC(=O)NCC(=O)N1C[C@H]2CC[C@@H]1CN(Cc1ccccc1)C2`, the Percent Effect was 15.6%. Under `CCn1c(C)nnc1CN(C)C1CCN(Cc2nccn2C)C1` (centres undefined) stands 1.34%. With `CCn1c(C(=O)N2CCN(C(=O)COC)CC2)cc2ccccc21`, the Percent Effect was -7.07%.
